Laboratory results as given in the supplement of paper PMC9433436.
± gives the standard deviation of the averaged measurements. The full ranking holds about 4,100 sequences; the median of “relative kcat/Km (krel) vs genomic leader AAAGAU” is about 1.7, and the highest 2% start at about 6.5. For the sample, the highest values were picked, then their nearest neighbours and some sequences at random.

Biological target: T1, E. coli RNase P holoenzyme (M1 P RNA + rnpA protein) (UniProt P0A7Y8)
T1 sequence: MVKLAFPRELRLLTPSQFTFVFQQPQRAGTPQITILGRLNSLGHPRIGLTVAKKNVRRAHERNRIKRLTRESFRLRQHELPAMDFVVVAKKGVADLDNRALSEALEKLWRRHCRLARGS
Assay: relative kcat/Km (krel) vs genomic leader AAAGAU (relative (reference leader = 1)); higher = faster RNase P cleavage
Experimental: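 HTS-Kin: a pool of ptRNA-Met (21C construct) with all 4096 combinations of 5' leader nucleotides N(-6) to N(-1) was processed in vitro by E. coli RNase P (P RNA + rnpA/C5 protein) under multiple-turnover conditions at 37 C, pH 8, 17.5 mM MgCl2. Residual substrate was Illumina-sequenced at several fractions reacted, and relative kcat/Km (krel) was computed by internal competition kinetics, calibrated to the genomic leader (AAAGAU = 1). The listed hexamer is the varied N(-6)..N(-1) leader (DNA letters), and it sits between a fixed 5' stem-loop flank (GCAUGCACGAAAGUGCGUGCUAUGAA) and the mature tRNA-Met starting GGCUACGUAGCUCAGUUGG. Two technical replicates are averaged.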

[1] = fraction of substrate reacted: ~9-10% (9.79% repeat 1, 9.1% repeat 2)
[2] = fraction of substrate reacted: ~13-16% (15.68% repeat 1, 13.17% repeat 2)
[3] = fraction of substrate reacted: ~26-29% (28.66% repeat 1, 26.4% repeat 2)

Row | Sequence | relative kcat/Km [1] | relative kcat/Km [2] | relative kcat/Km [3]
1 | GTCCTA | 3.11 ± 1.4 | 3.47 ± 0.34 | 4.9 ± 1.2
2 | GGCGTC | 2.13 ± 1.2 | 1.48 ± 0.093 | 1.36 ± 0.024
3 | ATCTTA | 2.6 ± 0.64 | 3.89 ± 0.59 | 5.74 ± 2.1
4 | AGACGT | – | – | 1.98 ± 1.9
5 | CCCCAA | 3.03 ± 1.2 | 3.57 ± 0.21 | 4.97 ± 1.6
6 | CGTTAC | 3.84 ± 0.72 | 5.28 ± 1.9 | 7.82 ± 2.9
7 | CTTGTG | – | – | 0.748 ± 0.26
8 | TGCTGT | – | 0.877 ± 0.71 | 1.11 ± 1.1
9 | AACAAA | 3.32 ± 2.3 | 3.9 ± 0.11 | 5.24 ± 1.1
10 | CCCTAT | 3.137 ± 0.006 | 5.47 ± 1.1 | 7.09 ± 3.1
11 | TATTCT | 3.27 ± 1.2 | 4.15 ± 0.4 | 5.78 ± 2.3
12 | ACGCAC | 1.83 ± 0.3 | 2.12 ± 0.95 | 3.59 ± 1.2
13 | CTCAGA | 4.71 ± 1.4 | 5.99 ± 1 | 8.03 ± 2.7
14 | CTCATA | 3.84 ± 2.5 | 4.93 ± 0.27 | 6.23 ± 2.5
15 | GCTTTC | 2.29 ± 2.1 | 1.88 ± 0.58 | 2.09 ± 0.45
16 | TTCATG | 2 ± 2 | 2.08 ± 0.48 | 4.3 ± 1.5
17 | CGTTAA | 3.62 ± 0.3 | 5.04 ± 1.6 | 7.04 ± 2.8
18 | GACGCC | 3.241 ± 0.028 | 4.62 ± 1.3 | 6.69 ± 2.6
19 | ACCAAA | 2.83 ± 2.3 | 3.55 ± 0.63 | 4.37 ± 0.92
20 | TTTAGA | 2.52 ± 0.65 | 3.74 ± 0.44 | 5.73 ± 2.2
21 | CTATAG | 2.47 ± 1.2 | 1.823 ± 0.012 | 3.4 ± 0.44
22 | GAATTA | 1.25 ± 0.15 | 1.82 ± 0.37 | 2.25 ± 0.75
23 | CACTTT | 3.33 ± 1.1 | 4.55 ± 0.76 | 6.22 ± 2.4
24 | GACCAA | 1.8 ± 0.3 | 3.47 ± 1.1 | 4.86 ± 1.5
25 | TCCTCT | 3.55 ± 1.7 | 4.68 ± 1 | 6.72 ± 2.6

Row | Sequence | relative kcat/Km [1] | relative kcat/Km [2] | relative kcat/Km [3]
26 | GCTTAA | 1.72 ± 1 | 2.36 ± 0.11 | 3.64 ± 0.66
27 | AGTAAT | 2.83 ± 0.62 | 3.38 ± 0.27 | 5.07 ± 2.3
28 | TCCACT | 2.76 ± 1.1 | 3.06 ± 0.4 | 4.72 ± 1.1
29 | GGGGCG | 0.268 ± 0.026 | – | 0.656 ± 0.0035
30 | AAAAGC | – | – | 0.981 ± 0.48
31 | AACCAT | 2.62 ± 1.1 | 2.62 ± 0.3 | 4.77 ± 2
32 | TCCTTT | 3.7 ± 1.8 | 4.6 ± 0.8 | 6.89 ± 2.9
33 | CACTAA | 4.69 ± 2 | 6.03 ± 0.39 | 7.49 ± 2.5
34 | GTCGAG | 2.05 ± 1.5 | 2.123 ± 0.001 | 4.03 ± 1.6
35 | CTATAC | 3.79 ± 0.8 | 3.82 ± 0.28 | 5.86 ± 1.7
36 | GTCCGG | – | – | 1.17 ± 0.26
37 | ATGCAG | – | 0.709 ± 0.22 | 0.668 ± 0.4
38 | CGATGC | 2.88 ± 0.51 | 2.7 ± 1.8 | 4.03 ± 1.4
39 | AACAGA | 3.71 ± 2.3 | 4.083 ± 0.036 | 5.65 ± 2.1
40 | CGCTAC | 3.79 ± 0.67 | 4.78 ± 2.6 | 6.76 ± 2.8
41 | ATAGGT | – | – | 2.15 ± 1.4
42 | TTTTCC | 2.77 ± 1.4 | 2.75 ± 0.3 | 3.22 ± 0.98
43 | GTTTAC | 3.75 ± 0.76 | 4.65 ± 0.88 | 7.14 ± 3
44 | ATCCGT | – | – | 2.3 ± 2.1
45 | CCATAA | 3.55 ± 1.6 | 2.67 ± 0.37 | 3.58 ± 0.78
46 | TTATAG | 2.25 ± 1.6 | 2.63 ± 0.53 | 4.22 ± 1.9
47 | ACCAAT | 2.48 ± 0.88 | 2.51 ± 0.89 | 3.51 ± 0.8
48 | TTAGAT | 1.88 ± 0.57 | 2.14 ± 0.17 | 2.8 ± 1.2
49 | TCATAG | 1.97 ± 1.4 | 1.66 ± 0.34 | 3.6 ± 0.47
50 | TGCTAT | 2.93 ± 0.94 | 2.69 ± 0.56 | 3.79 ± 1.5

Row | Sequence | relative kcat/Km [1] | relative kcat/Km [2] | relative kcat/Km [3]
51 | GGATTA | 1.24 ± 0.14 | 0.993 ± 0.47 | 1.52 ± 0.41
52 | TGATTA | 2.2 ± 0.59 | 2.91 ± 0.12 | 3.73 ± 1.7
53 | CGTCAC | 4.5 ± 2.1 | 5.37 ± 0.7 | 6.77 ± 2
54 | ACGTAT | 2.73 ± 1.2 | 3.73 ± 1.2 | 5 ± 1.8
55 | CAAAAA | 1.14 ± 0.13 | 0.985 ± 0.72 | 2.42 ± 0.98
56 | CACTAC | 4.63 ± 0.25 | 6.82 ± 2.5 | 8.23 ± 3.5
57 | GTATAC | 3.66 ± 2.2 | 4.72 ± 0.97 | 6.65 ± 2.7
58 | CATCCC | 2.17 ± 1.8 | 2.06 ± 1.1 | 1.96 ± 0.22
59 | GAGTTT | 1.6 ± 0.65 | 1.28 ± 0.17 | 2.05 ± 0.46
60 | TCTTAT | 4.12 ± 1.9 | 5.44 ± 1.1 | 8.21 ± 3.5
61 | CTCACC | 2.93 ± 0.11 | 4.4 ± 1.5 | 6.21 ± 2.6
62 | TCAATT | 2.1 ± 1.1 | 1.92 ± 0.12 | 2.3 ± 0.3
63 | CTCAAT | 4.23 ± 0.85 | 5.46 ± 1.7 | 7.66 ± 3.5
64 | GACAAA | 4.01 ± 1.6 | 4.49 ± 0.5 | 6.91 ± 2.5
65 | TATTGC | 3.74 ± 1.7 | 4.4 ± 0.4 | 6.68 ± 3.2
66 | TTCTTG | 1.95 ± 1.7 | 1.96 ± 0.17 | 4 ± 1.1
67 | GCTATC | 1.45 ± 0.98 | 0.842 ± 0.77 | 1.645 ± 0.013
68 | AGTTCT | 2.55 ± 0.89 | 3.08 ± 1.2 | 4.6 ± 1.6
69 | TCCTAG | 2.56 ± 0.72 | 3.4 ± 0.46 | 6.01 ± 2.7
70 | CTATCT | 3.05 ± 0.67 | 3.54 ± 0.89 | 4.18 ± 1.4
71 | TGCTAC | 2.42 ± 1.5 | 2.16 ± 0.89 | 4.62 ± 2.6
72 | TACTAG | 3.46 ± 2 | 3.248 ± 0.0033 | 5.53 ± 2
73 | GTCGAT | 1.85 ± 0.87 | 2.87 ± 0.49 | 3.7 ± 1.3
74 | ATCTCT | 3.47 ± 1.2 | 4.36 ± 0.18 | 6.18 ± 2.7
75 | CTCTTA | 2.98 ± 0.098 | 4.69 ± 1.5 | 6.21 ± 2.8

Row | Sequence | relative kcat/Km [1] | relative kcat/Km [2] | relative kcat/Km [3]
76 | CTCCCT | 3 ± 0.57 | 3.57 ± 0.86 | 4.86 ± 2.1
77 | TACTGC | 3.83 ± 1.5 | 4.1 ± 0.86 | 5.96 ± 1.5
78 | ATCGAT | 1.99 ± 0.67 | 3 ± 0.7 | 3.36 ± 1.2
79 | CCACCC | 2 ± 0.12 | 1.27 ± 0.51 | 2.49 ± 0.73
80 | AACGAA | 2.84 ± 0.7 | 3.68 ± 0.69 | 5.36 ± 1.9
81 | AGGGGG | – | – | 1.11 ± 1
82 | ATATAA | 2.75 ± 1.4 | 3.31 ± 0.47 | 4.9 ± 1.7
83 | ACGCAT | 1.58 ± 0.85 | 2.23 ± 0.052 | 3.39 ± 1.3
84 | AACTAC | 3.89 ± 1.7 | 4.66 ± 0.63 | 6.38 ± 2.5
85 | TTCAGC | 5.19 ± 1.6 | 6.48 ± 1.2 | 9.03 ± 3.9
86 | AGTCGG | – | 0.482 ± 0.36 | 1.03 ± 0.14
87 | GTGACT | – | 0.972 ± 0.2 | 1.08 ± 0.28
88 | ATCTTC | 3.23 ± 1.1 | 4.36 ± 0.71 | 6.11 ± 2.2
89 | CCGACA | 0.997 ± 0.31 | – | 0.842 ± 0.8
90 | TTCACA | 4.51 ± 1.9 | 5.55 ± 0.86 | 7.72 ± 3.1
91 | GAGAAA | 2.38 ± 1.1 | 3.13 ± 0.99 | 3.4 ± 0.98
92 | GACGAA | 3.75 ± 1.5 | 6.07 ± 1.1 | 8.11 ± 2.6
93 | TTCATC | 4.42 ± 1.8 | 5.94 ± 0.79 | 8.86 ± 3.8
94 | CTCTGC | 3.95 ± 0.21 | 5.74 ± 1.6 | 7.34 ± 3
95 | TCCTTC | 3.75 ± 1.2 | 4.99 ± 0.72 | 6.44 ± 2.3
96 | ATGAAG | 0.588 ± 0.19 | 0.919 ± 0.16 | 1.85 ± 0.42
97 | TCCGCA | 4.56 ± 2.3 | 5.02 ± 0.26 | 6.95 ± 2.4
